# A selection: hits, their analogues and other compounds. The true share with any hit is near 5.7%.
# DAX1 inh-1: blocks DAX1 repression of SF-1 activated StAR promoter; HEK293T StAR-luciferase reporter, SF-1/DAX-1 repression relief; inhibition, % at 6.8 µM; actives 1.1% (n = 370,000);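 active means inhibition above the mean over all tested compounds plus 3 SD, cut at about 3.6% in these data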;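 further: 0% = DAX-1 cells with DMSO and 100% = cells lacking DAX-1 with DMSO; higher inhibition means more luminescence from relief of DAX-1 repression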
# AHR activator: activators of human aryl hydrocarbon receptor; AHR-responsive luciferase reporter cells, luminescence; actives 2.5% (n = 320,000); activation, % at 5 µM; in the data active means activation above about 47%;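 further: 0% = vehicle wells and 100% = reference agonist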
# hgDAF-12 ag: activates the H. glycines DAF-12 receptor ligand-binding domain. actives 1.8% (n = 370,000). activation, % at 6.8 µM. HEK293 GAL4-hgDAF12 UAS-luciferase reporter, agonist luminescence; normalized to butyrate control;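 active means activation above a cutoff set at the mean of all screened compounds plus 3 SD, cut at about 10% in these data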;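 further: 0% = DMSO wells and 100% = sodium butyrate wells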
# ssDAF12 agonist: activates DAF-12 receptor from parasite S. stercoralis; HEK293 ssDAF-12/GRIP1 lit1-tk-luc reporter, luminescence; % of 3 µM dafachronic acid response; activation, % at 6.8 µM; actives 1% (n = 370,000);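 active means activation above the mean over all tested compounds plus 3 SD, cut at about 0.9% in these data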;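 further: 0% = DMSO-only wells and 100% = 3 µM delta7-dafachronic acid wells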
# DAX1 inh-2: NR0B1 (DAX1) inhibition; P51843; HEK293 Gal4-DAX1 luciferase reporter, luminescence; inhibition, % at 6.75 µM; actives 0.99% (n = 340,000); AID 504766;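 active means inhibition above the mean over all tested compounds plus 3 SD, cut at about 4.2% in these data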;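 further: 0% = DAX1-transfected cells with DMSO and 100% = empty-vector control cells with DMSO; inhibition shows as a rise in luminescence from relieved DAX1 repression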
# hcDAF12 agonist: H. contortus DAF-12 activation, primary screen; activation, % at 6.8 µM; HEK293 hcDAF-12 lit1-tk-luc reporter, luminescence; 0% DMSO, 100% Δ7-dafachronic acid; actives 1.4% (n = 370,000);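 active means activation above the mean of all tested compounds plus 3 SD, cut at about 5.5% in these data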;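 further: 100% = response to 3 µM Δ7-dafachronic acid high control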
# hgDAF12 conf: hgDAF-12 agonism, confirmation assay | activation, % at 6.8 µM | actives 80% (n = 3,300) | HEK293 GAL4-hgDAF12 luciferase reporter, agonist mode; percent of butyrate response | shares compounds with hgDAF-12 ag;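 active means mean activation over triplicate wells above the hit cutoff derived from the earlier primary screen, cut at about 11% in these data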;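 further: 0% = DMSO low control and 100% = 2 mM sodium butyrate high control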
# LXR ag 2: counter-screen for DAF-12 agonists: agonists of human LXR-beta; 3,300 tested, under 10 active; HEK293 Gal4-LXR luciferase reporter, 24 h; AID 743051; shares compounds with hgDAF-12 ag; activation, % at 6.8 µM;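 active means mean activation of the triplicate above a set limit carried over from the primary screen, none filed active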
# Target sequence (P55055 whole entry, looked up, the tested form may be a part): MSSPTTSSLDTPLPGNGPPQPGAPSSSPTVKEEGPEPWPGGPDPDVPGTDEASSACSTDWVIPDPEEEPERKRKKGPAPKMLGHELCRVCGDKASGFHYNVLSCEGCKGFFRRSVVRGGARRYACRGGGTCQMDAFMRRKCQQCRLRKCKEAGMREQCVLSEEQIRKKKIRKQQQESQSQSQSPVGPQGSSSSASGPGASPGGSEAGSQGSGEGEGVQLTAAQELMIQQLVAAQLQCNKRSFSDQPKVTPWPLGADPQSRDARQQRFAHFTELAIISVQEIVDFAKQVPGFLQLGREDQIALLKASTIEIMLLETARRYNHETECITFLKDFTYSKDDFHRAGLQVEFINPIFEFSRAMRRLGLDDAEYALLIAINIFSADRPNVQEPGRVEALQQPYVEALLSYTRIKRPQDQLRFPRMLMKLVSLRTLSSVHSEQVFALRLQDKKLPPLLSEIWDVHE
# The depositor's hits bear a star; nt = not tested or not shown.
SMILES,DAX1 inh-1,AHR activator,hgDAF-12 ag,ssDAF12 agonist,DAX1 inh-2,hcDAF12 agonist,hgDAF12 conf,LXR ag 2
O=C(NCc1ccccn1)Nc1ccc(Cl)cc1Cl,3,8,7,0,1,1,nt,nt
COc1ccc(C)cc1NC(=O)COC(=O)c1ccc2c(c1)OCO2,0,0,-2,0,0,-2,nt,nt
COc1cc(OC)cc(-c2c(-c3ccc(F)cc3)c3cc(-c4ccc(OC)nc4)ccc3n2C)c1,0,1,-2,-1,-1,0,nt,nt
Cc1cc(C)c(C(N)=O)c(Nc2cccc(Cl)c2C)n1,0,11,-2,-1,1,0,nt,nt
O=C(OCC(=O)N1CCOCC1)c1ccccc1Cc1ccccc1,4.1*,-1,17*,1,3,6.3*,18*,1
O=C(NCCN1CCOCC1)c1cc(-c2cccs2)on1,-1,62*,20*,0,3,1,29*,0
C/C(=N\NC(=O)c1ccoc1C)c1ccccc1,3.9*,-3,14*,1,nt,5.6*,11*,1
Cc1cccc(C2NC(=O)c3ccccc3N2)c1 (configuration not stated),3,nt,16*,0,2,2,14*,0
Cc1cc(C)n2nc(C(=O)OCC(=O)Nc3ccc(Cl)cc3)nc2n1,1,nt,2,-2,1,1,nt,nt
CC(=O)Nc1ccc(NC(=O)CSc2nccn2Cc2ccccc2)cc1,-1,1,1,-2,0,0,nt,nt
COc1ccc(NC(=O)c2ccc(C)cc2)cc1,3.9*,-8,14*,1,-1,4,18*,1
O=C(Nc1cccc(Cl)c1)N(CCCN1CCOCC1)Cc1ccccc1F,0,4,0,-1,-1,0,nt,nt
O=C(Nc1cc(-c2ccccc2)[nH]n1)c1ccccc1,2,4,14*,0,3,4,16*,1
C/C(=N\Nc1nccnc1Cl)c1ccc([N+](=O)[O-])cc1,2,-2,15*,1,1,4,2,0
Cc1ccccc1OCC(=O)NCC(c1ccco1)N1CCCCC1 (configuration not stated),-1,-3,-4,-1,0,0,nt,nt
Cc1cc(OCC(=O)Nc2c(C(C)C)cccc2C(C)C)no1,-1,nt,20*,-1,1,-1,0,0
Oc1oc(-c2ccccc2)nc1/C=N/c1ccccn1,3,14,16*,-1,1,2,9,0
Cc1c(C(=O)Nc2ccccc2F)cnn1-c1ccccc1,3,-1,14*,0,1,1,13*,1
O=C(NCCc1ccccc1)c1cccc(NC(=O)C2CC2)c1,3,nt,17*,0,2,4,13*,0
Cc1cc(C2=NNC(=NC3CC3)SC2)c(C)n1-c1ccccc1,-3,nt,-19,-4,-5,-7,nt,nt
Nc1ncnc(Oc2cccc(C(F)(F)F)c2)c1[N+](=O)[O-],-1,7,1,-2,0,2,nt,nt
Cc1ccccc1Nc1nc2ccccc2s1,2,21,17*,0,6.2*,6.2*,18*,1
Cc1cc(C)cc(-n2c(C)cc(C(=O)CSc3nnnn3C)c2C)c1,-1,9,2,-1,-1,-1,nt,nt
C=CCN1C=CC(=C/C=C(/C#N)C(=O)OCC)C=C1,3,4,16*,1,3,5.6*,16*,1
Cc1ccc(O)c(C2=NNC(c3ccc(Cl)cc3)C2)c1 (configuration not stated),3,5,15*,1,2,5.7*,13*,1
